# From PubChem BioAssay (NCI)
# About 83,000 compounds went through this panel and 20% of them were active in at least one assay; those are over-represented in the sample as a whole.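 Values shown are percent growth following 48 h exposure of cells in 96-well plates to a single concentration of compound; below 10 was considered active.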 Calls of active or inactive are those of the source.
# Tested on: HL-60(TB) leukemia
# Experiment: NCI-60 one-dose screen, 48 h (100 = growth as untreated, 0 = no growth, -100 = all killed)
# Conditions: 10 µM unless noted
row,Compound,growth
1,COc1ccc(/C(=C2/O[C@@H]([C@H]3COC(C)(C)O3)[C@H]3OC(C)(C)O[C@@H]23)c2cc(OC)c(OC)c(OC)c2)cc1O,-0.369% (active)
2,O=c1ccc2nc(-c3ccccn3)nn(-c3ccccc3)c-2c1,31.1% (inactive)
3,COc1cc(NC(=O)Nc2cnc(Nc3ccc(N4CCOCC4)cc3)nc2Oc2ccc(F)cc2)cc(OC)c1,65.4% (inactive)
4,CCOC(=O)c1sc(NC(=O)COc2ccc(/C=C3\Cc4ccc(Cl)cc4C3=O)cc2)nc1C,98% (inactive)
5,CCOc1nc(-c2ccccc2)cc2c(O)c(-c3nnco3)[nH]c(=O)c12,34.6% (inactive)
6,CN1C(=O)N(C)C2(c3ccccc3)n3c(s/c(=C\c4ccccc4)c3=O)=NNC12c1ccccc1 (stereo not drawn),90.1% (inactive)
7,O=C1c2cccc3cc([N+](=O)[O-])cc(c23)C(=O)N1CCN1CCCC1,-54.1% (active)
8,COc1ccc2[nH]c(O)c(/C=c3/cc4c(c(-c5cc(OC)c(OC)c(OC)c5)n3)=Nc3ccccc3-4)c2c1,58.8% (inactive)
